Results from PubChem BioAssay AID1159580 (chemical genetic matrix, 2015).
“And” between values parts separate entries of the source, which are not always exact repeats. Identical values can stand only once. The whole screen tested about 5,500 compounds, of which about 2,000 (36%) were called active. Inconclusive results (about 18%) are left out. No stated cut-off is given here; in the data, active means normalized growth mostly below about 0.91 (no sharp cut-off); inconclusive means no clear call, values can overlap the other calls; inactive means mostly above about 0.92. The list shows a part of the results.

Test: chemical genetic growth profiling, strain panel (AID 1159580);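 further: tested at 20 µM; growth read once vehicle control cultures reached saturation at 30 °C; 1 = growth at the plate median or of vehicle wells; lower values mean less growth of the strain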
Settings: growth OD

Measured: normalized growth

O=C(O)c1cc2cc(F)ccc2[nH]1
inactive: S. cerevisiae deletion strains, locus YJR075W, strain HOC1, hits give low values 1.01 | S. cerevisiae deletion strains, locus YKL009W, strain mrt4, hits give low values 1 | S. cerevisiae deletion strains, locus YKL068W, hits give low values 1.01 | S. cerevisiae deletion strains, locus YKL085W, strain MDH1 (second series), hits give low values 1.01 | S. cerevisiae deletion strains, locus YKL085W, strain MDH1, hits give low values 1.01 | S. cerevisiae deletion strains, locus YKL160W, strain elf1, hits give low values 0.974 | S. cerevisiae deletion strains, locus YKL190W, strain CNB1, hits give low values 0.999 | S. cerevisiae deletion strains, locus YKR001C, strain vps1, hits give low values 1.02 | S. cerevisiae deletion strains, locus YKR026C, strain gcn3, hits give low values 0.949 | S. cerevisiae deletion strains, locus YKR091W, strain srl3, hits give low values 0.968 | S. cerevisiae deletion strains, locus YLL001W, strain dnm1, hits give low values 0.976 | S. cerevisiae deletion strains, locus YLL026W, hits give low values 0.996 | S. cerevisiae deletion strains, locus YLL041C, strain sdh2, hits give low values 0.97 | S. cerevisiae deletion strains, locus YLR027C, strain aat2, hits give low values 0.99 | S. cerevisiae deletion strains, locus YLR039C, strain RIC1, hits give low values 1.02 | S. cerevisiae deletion strains, locus YLR058C, strain SHM2, hits give low values 1.01 | S. cerevisiae deletion strains, locus YLR102C, strain apc9, hits give low values 1.02 | S. cerevisiae deletion strains, locus YLR113W, strain HOG1, hits give low values 0.948 | S. cerevisiae deletion strains, locus YLR221C, strain rsa3, hits give low values 0.986 | S. cerevisiae deletion strains, locus YLR258W, strain gsy2, hits give low values 0.987 | S. cerevisiae deletion strains, locus YLR262C, strain YPT6 (second series), hits give low values 1 | S. cerevisiae deletion strains, locus YLR262C, strain YPT6, hits give low values 1.04 | S. cerevisiae deletion strains, locus YLR268W, strain sec22, hits give low values 1.02 | S. cerevisiae deletion strains, locus YLR320W, strain mms22, hits give low values 1.01 | S. cerevisiae deletion strains, locus YLR330W, strain CHS5, hits give low values 1.01 | S. cerevisiae deletion strains, locus YLR342W, strain FKS1 (second series), hits give low values 1.01 | S. cerevisiae deletion strains, locus YLR342W, strain FKS1, hits give low values 0.98 | S. cerevisiae deletion strains, locus YLR357W, strain rsc2, hits give low values 0.976 | S. cerevisiae deletion strains, locus YLR370C, strain arc18, hits give low values 0.989 | S. cerevisiae deletion strains, locus YLR371W, strain rom2, hits give low values 1.01 | S. cerevisiae deletion strains, locus YLR384C, strain iki3, hits give low values 0.965 | S. cerevisiae deletion strains, locus YLR418C, strain cdc73, hits give low values 1.05 | S. cerevisiae deletion strains, locus YML016C, strain PPZ1, hits give low values 1.01 | S. cerevisiae deletion strains, locus YML032C, strain rad52, hits give low values 1.02 | S. cerevisiae deletion strains, locus YML120C, strain ndi1, hits give low values 0.995 | S. cerevisiae deletion strains, locus YML124C, strain tub3, hits give low values 1.01 | S. cerevisiae deletion strains, locus YMR058W, strain fet3, hits give low values 0.985 | S. cerevisiae deletion strains, locus YMR078C, strain ctf18, hits give low values 1.02 | S. cerevisiae deletion strains, locus YMR125W, strain sto1, hits give low values 0.948 | S. cerevisiae deletion strains, locus YMR129W, hits give low values 0.982 | S. cerevisiae deletion strains, locus YMR205C, strain PFK2, hits give low values 1.03 | S. cerevisiae deletion strains, locus YMR223W, strain ubp8, hits give low values 1.02 | S. cerevisiae deletion strains, locus YMR231W, strain pep5, hits give low values 0.992 | S. cerevisiae deletion strains, locus YMR263W, strain SAP30, hits give low values 1.01 and 0.999 | S. cerevisiae deletion strains, locus YMR307W, strain GAS1, hits give low values 1.05 | S. cerevisiae deletion strains, locus YNL067W, strain RPL9B, hits give low values 1.02 | S. cerevisiae deletion strains, locus YNL071W, strain lat1, hits give low values 0.984 | S. cerevisiae deletion strains, locus YNL128W, strain TEP1, hits give low values 1 | S. cerevisiae deletion strains, locus YNL153C, strain GIM3, hits give low values 1.01 | S. cerevisiae deletion strains, locus YNL175C, strain NOP13, hits give low values 0.952 | S. cerevisiae deletion strains, locus YNL183C, strain NPR1, hits give low values 0.908 | S. cerevisiae deletion strains, locus YNL197C, strain WHI3, hits give low values 0.949 | S. cerevisiae deletion strains, locus YNL209W, strain ssb2, hits give low values 0.983 | S. cerevisiae deletion strains, locus YNL224C, strain SQS1, hits give low values 0.973 | S. cerevisiae deletion strains, locus YNL233W, strain BNI4, hits give low values 1.01 | S. cerevisiae deletion strains, locus YNL248C, strain rpa49, hits give low values 0.969 | S. cerevisiae deletion strains, locus YNL250W, strain rad50, hits give low values 1.01 | S. cerevisiae deletion strains, locus YNL271C, strain bni1, hits give low values 1.01 | S. cerevisiae deletion strains, locus YNL298W, strain CLA4, hits give low values 1.03 | S. cerevisiae deletion strains, locus YNL307C, strain MCK1, hits give low values 1.02 | S. cerevisiae deletion strains, locus YNL322C, strain KRE1 (second series), hits give low values 0.99 | S. cerevisiae deletion strains, locus YNL322C, strain KRE1, hits give low values 1.01 and 0.971 | S. cerevisiae deletion strains, locus YNR049C, strain mso1, hits give low values 0.97 | S. cerevisiae deletion strains, locus YNR052C, strain pop2, hits give low values 1.02 | S. cerevisiae deletion strains, locus YOL006C, strain TOP1, hits give low values 1.05 | S. cerevisiae deletion strains, locus YOL012C, strain htz1 0.97 | S. cerevisiae deletion strains, locus YOL147C, strain pex11, hits give low values 1.01 | S. cerevisiae deletion strains, locus YOR001W, strain rrp6, hits give low values 0.961 | S. cerevisiae deletion strains, locus YOR061W, strain CKA2, hits give low values 1.01 | S. cerevisiae deletion strains, locus YOR069W, strain VPS5, hits give low values 0.998 | S. cerevisiae deletion strains, locus YOR070C, strain gyp1, hits give low values 1 | S. cerevisiae deletion strains, locus YOR080W, strain dia2, hits give low values 0.977 | S. cerevisiae deletion strains, locus YOR083W, strain WHI5 (second series), hits give low values 0.964 | S. cerevisiae deletion strains, locus YOR083W, strain WHI5, hits give low values 0.965 | S. cerevisiae deletion strains, locus YOR106W, strain vam3, hits give low values 0.972 | S. cerevisiae deletion strains, locus YOR136W, strain idh2, hits give low values 1.02 | S. cerevisiae deletion strains, locus YOR144C, strain elg1, hits give low values 1.01 | S. cerevisiae deletion strains, locus YOR184W, strain ser1, hits give low values 1.02 | S. cerevisiae deletion strains, locus YOR231W, strain MKK1, hits give low values 0.986 | S. cerevisiae deletion strains, locus YOR265W, strain rbl2, hits give low values 0.98 | S. cerevisiae deletion strains, locus YOR270C, strain vph1, hits give low values 1.03 | S. cerevisiae deletion strains, locus YOR290C, strain snf2, hits give low values 0.946 | S. cerevisiae deletion strains, locus YOR316C, strain cot1, hits give low values 1.02 | S. cerevisiae deletion strains, locus YPL051W, strain arl3, hits give low values 0.997 | S. cerevisiae deletion strains, locus YPL055C, strain LGE1, hits give low values 1.01 and 1.02 | S. cerevisiae deletion strains, locus YPL078C, strain atp4, hits give low values 0.956 | S. cerevisiae deletion strains, locus YPL106C, strain sse1, hits give low values 0.938 | S. cerevisiae deletion strains, locus YPL240C, strain hsp82, hits give low values 0.963 | S. cerevisiae deletion strains, locus YPL241C, strain CIN2, hits give low values 0.992 and 0.993 | S. cerevisiae deletion strains, locus YPL256C, strain CLN2, hits give low values 1.01 | S. cerevisiae deletion strains, locus YPR119W, strain clb2, hits give low values 1.01 | S. cerevisiae deletion strains, locus YPR141C, strain kar3, hits give low values 1.01 | S. cerevisiae deletion strains, locus YPR163C, strain tif3, hits give low values 1.01 | S. cerevisiae deletion strains, locus YPR167C, strain met16, hits give low values 1.02 | S. cerevisiae deletion strains, strain wtn01, hits give low values 1.02 | S. cerevisiae strains, strain wild type, hits give low values 0.979
